PvdQ inh – P. aeruginosa PvdQ acylase inhibition | purified PvdQ acylase, fluorescence plate reader | inhibition, % at 10 µM | 340,000 tested, 0.063% active | AID 488965; in the data active = inhibition above about 30%, passing the limit was not always enough;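 note: 0% = vehicle neutral wells and 100% = reference inhibitor wells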
Glyco luc inh – N-linked glycosylation inhibition. D54 ERlucT glycosylation luciferase reporter, 24 h; percent of 100 nM tunicamycin response. reporter increase, % at 12.5 µM. 360,000 tested, 0.23% active;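 active = mean luciferase reporter signal, scaled so untreated is 0 and the glycosylation-blocking control 100, at or above a set limit in every replicate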;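 note: luciferase carries N-glycosylation sites so blocking glycosylation raises the light; 0% = median of neutral control wells and 100% = median of 100 nM tunicamycin wells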
RAD54 branch – inhibitors of human RAD54 branch migration; RAD54 Holliday junction branch migration, FAM/BHQ fluorescence; Q92698; 360,000 tested, 0.14% active; inhibition, % at 10.4 µM;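 active = mean normalized replicate activity at least 40 and at least half of replicates scoring 40 or more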;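 note: 0% = median of neutral control wells and 100% = median of positive control wells; inhibitors cause a drop in the FAM fluorescence signal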
Target sequence (Q92698 whole entry, looked up): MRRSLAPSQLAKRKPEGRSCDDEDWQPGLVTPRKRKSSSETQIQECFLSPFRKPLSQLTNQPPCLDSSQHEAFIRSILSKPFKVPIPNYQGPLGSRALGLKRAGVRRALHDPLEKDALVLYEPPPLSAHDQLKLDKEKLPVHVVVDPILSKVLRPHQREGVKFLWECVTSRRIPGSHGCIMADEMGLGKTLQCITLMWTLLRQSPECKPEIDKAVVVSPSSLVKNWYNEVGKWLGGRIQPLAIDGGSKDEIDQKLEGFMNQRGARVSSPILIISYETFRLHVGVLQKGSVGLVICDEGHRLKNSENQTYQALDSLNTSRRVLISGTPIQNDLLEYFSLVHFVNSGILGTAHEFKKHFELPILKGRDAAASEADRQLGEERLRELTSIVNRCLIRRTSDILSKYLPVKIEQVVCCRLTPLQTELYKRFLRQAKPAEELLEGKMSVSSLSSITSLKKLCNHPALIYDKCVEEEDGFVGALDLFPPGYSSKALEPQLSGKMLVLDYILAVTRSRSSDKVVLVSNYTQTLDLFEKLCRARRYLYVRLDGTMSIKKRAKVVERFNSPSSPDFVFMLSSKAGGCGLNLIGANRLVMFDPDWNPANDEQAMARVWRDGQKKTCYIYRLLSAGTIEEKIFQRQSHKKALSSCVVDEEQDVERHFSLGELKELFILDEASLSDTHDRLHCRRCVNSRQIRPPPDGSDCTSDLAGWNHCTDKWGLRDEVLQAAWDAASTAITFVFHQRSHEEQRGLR
RAD52 anneal inh – blocks human RAD52 DNA annealing; P43351; recombinant RAD52 DNA annealing, FRET fluorescence; inhibition, % at 18.7 µM; 360,000 tested, 0.46% active;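 active = every replicate showing at least 50% inhibition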
dFosB activator – enhances mouse delta FosB homodimer DNA binding; P13346; purified delta FosB, TAMRA-CDK5 oligo fluorescence polarization; percent of positive-control signal above neutral wells; activation, % at 25 µM; 340,000 tested, 0.99% active; AID 493131;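 active = mean activation above about 17%, with every replicate also reaching it, limit read from the data, passing the limit was not always enough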
F508del corr – correctors of CFTR F508del function in bronchial epithelial cells | activity (quench increase), % at 7.58 µM | 350,000 tested, 0.36% active | CFBE cells, YFP halide quenching; stimulated with forskolin plus potentiator P3; % fluorescence drop versus neutral controls | AID 720511;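 active = mean added fluorescence quench of at least 8% versus neutral control, with both replicates also reaching 8%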;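 note: cells transiently co-express mutant CFTR-F508del with the halide-sensitive YFP; corrector assay measuring rescue of mutant channel to the surface after 24 h compound exposure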
The depositor's hits bear a star; ? = inconclusive; . = no result given. Most compounds without a hit are left out; they make up all but 1.5% or so of the library.

SMILES	PvdQ inh	Glyco luc inh	RAD54 branch	RAD52 anneal inh	dFosB activator	F508del corr
CC(C)NC(=O)Nc1ccc2c(c1)C(=O)N([C@@H](C)CO)C[C@@H](C)[C@H](CN(C)S(=O)(=O)c1cn(C)cn1)O2	.	.	-7.5	-1.4	.	0.4
CN(C)C(=O)C[C@@H]1C=C[C@@H](NC(=O)C2CCOCC2)[C@@H](CO)O1	.	.	.	2.2	.	-0.6
C[C@@H]1CN([C@@H](C)CO)C(=O)c2cc(NC(=O)Nc3ccc(F)cc3)ccc2O[C@@H](C)CCCCO[C@H]1CN(C)C(=O)CCCN(C)C	.	.	8.6	51.1*	.	-1.8
CC1CCN(S(=O)(=O)N2CCCC(C(=O)NCc3ccccc3Cl)C2)CC1 (stereo unspecified)	-16.5	0.2	4.6	-3.8	-2.6	9.6*
CC(C)NC(=O)N[C@H]1C=C[C@@H](CC(=O)NCCCN(C)C)O[C@H]1CO	.	.	-4.8	-7.9	.	-1.0
CO[C@@H]1CN(C)C(=O)c2ccc(NC(=O)c3ccc(Oc4ccccc4)cc3)cc2OC[C@@H](C)NC[C@H]1C	.	.	-7.8	47.7	.	-6.4
C[C@@H]1CCCCO[C@H](CN(C)C(=O)NC2CCCCC2)[C@H](C)CN([C@H](C)CO)C(=O)c2cc(NC(=O)NC3CCCCC3)ccc2O1	.	.	3.7	11.6	.	1.4
Cc1ccc(S(=O)(=O)Nc2ccc3c(c2)C(=O)N([C@@H](C)CO)C[C@H](C)[C@H](CN(C)S(=O)(=O)c2ccc(C)cc2)OCCCC[C@@H](C)O3)cc1	.	.	-0.6	-22.5	.	9.1*
CC1CCN(S(=O)(=O)c2ccc(NC(=O)Cn3nnc(-c4ccccc4)n3)cc2)CC1	-5.5	46.6*	3.0	.	?	.
C[C@@H]1CN([C@@H](C)CO)C(=O)c2cc(NC(=O)Nc3cccc4ccccc34)ccc2O[C@@H]1CN(C)Cc1ccc(Oc2ccccc2)cc1	.	.	12.1	-20.1	.	-1.0
COc1ccc(S(=O)(=O)Nc2ccc3c(c2)C(=O)N([C@@H](C)CO)C[C@H](C)[C@@H](CN(C)Cc2ccc(Cl)c(Cl)c2)OCCCC[C@H](C)O3)cc1	.	.	0.0	.	.	5.3
Cc1cccc2sc(N(CCCN(C)C)C(=O)c3ccco3)nc12	-6.8	8.2	20.2	19.6	-21.3	0.0
CC[n+]1c(/C=C/C=C/N(C(C)=O)c2ccccc2)sc2ccccc21	-2.5	-4.1	-75.9	.	43.3*	.
CCc1ccc2nc(NC(=O)Cn3cnc4ccccc4c3=O)sc2c1	-21.3	-0.1	-17.7	-18.6	154.4*	2.0
COc1ccc(NC(=O)Nc2ccc3c(c2)C(=O)N([C@H](C)CO)C[C@@H](C)[C@@H](CN(C)Cc2ccccc2)OCCCC[C@@H](C)O3)cc1	.	.	-2.3	48.8	.	2.4
COc1ccc(NC(=O)N2CCCCN3[C@H](CO)[C@@H](c4ccc(C#Cc5ccccc5)cc4)[C@@H]3C2)cc1	.	.	3.7	71.2*	.	5.9
COc1nc(-c2ccccc2)cc(-c2ccc3c(c2)OCO3)c1C#N	-16.4	11.8	.	-5.1	-3.5	17.3*
Cc1ccc(COc2ccccc2-c2cc(C(=O)N/N=C/c3cccnc3)[nH]n2)cc1	-6.7	21.7	.	-8.5	-10.3	9.7*
Cc1cc(C(=O)OCC(=O)Nc2c(Cl)cccc2Cl)c(C)o1	1.8	-0.1	-5.1	-0.1	21.6*	2.5
CCCCNC(=O)c1cc(-c2ccc(F)cc2)on1	-7.8	37.0*	-0.7	.	3.7	.
O=C(Cc1ccccn1)NCC[C@@H]1CC[C@H](NC(=O)Nc2ccc(C(F)(F)F)cc2)[C@@H](CO)O1	.	.	-0.7	-9.2	.	14.2*
Cc1ccccc1C1c2[nH]c3ccccc3c2C[C@H]2C(=O)N(C3CCN(Cc4ccccc4)CC3)CC(=O)N12 (stereo partly specified)	-7.1	-0.6	-15.8	49.2	76.4*	-2.6
O=C(N/N=C/c1ccncc1)c1ccncc1	9.5	0.2	-2.7	-53.6	-3.2	0.1
C[C@@H]1CCCCO[C@H](CN(C)Cc2ccc(Cl)c(Cl)c2)[C@@H](C)CN([C@@H](C)CO)C(=O)c2cc(NS(=O)(=O)c3ccc(Cl)cc3)ccc2O1	.	.	.	24.1	.	11.5*
C#CCOCCOCCOCCNc1nc(N2CCN(C(=O)[C@H](CCCCN)n3cc(CN)nn3)CC2)nc(N2CCN(C(=O)[C@H](CCCCN)n3cc(CN)nn3)CC2)n1	-7.8	-1.7	-19.2	60.6*	15.6	3.4
SMILES	PvdQ inh	Glyco luc inh	RAD54 branch	RAD52 anneal inh	dFosB activator	F508del corr
COc1ccc2c(c1)/C(=C/c1cc(OC)c(OC)c(OC)c1)C(=O)N2	-1.7	1.4	.	1.6	-1.4	12.7*
NC(=O)c1ccc(NC(=O)Cn2c(=O)n(-c3ccccc3)c(=O)c3oc4ccccc4c32)cc1	-8.0	-1.6	.	-8.7	2.8	1.7
CCCCN1C(=O)CC(C(=O)OCC)=C1C	-9.2	1.1	4.2	-6.0	-0.7	11.0*
C[C@@H]1CN([C@H](C)CO)S(=O)(=O)c2ccc(C#Cc3cccc(F)c3)cc2O[C@@H]1CN(C)CC1CC1	.	.	2.5	58.9*	.	-0.9
COC(=O)c1cc(OC)c(OC)cc1NC(=S)NC(=O)c1ccco1	-7.4	39.6*	6.3	-6.1	2.8	7.4
CC(=O)Nc1ccc(NC(=O)C(C)OC(=O)CNC(=O)c2sc3ccccc3c2Cl)cc1 (stereo unspecified)	0.4	1.1	.	.	3.8	.
CO[C@H]1CN(C)C(=O)c2ccc(NC(=O)c3ccc(Oc4ccccc4)cc3)cc2OC[C@H](C)NC[C@H]1C	.	.	7.2	52.0*	.	-1.8
O=C(COC(=O)c1ccc(NS(=O)(=O)c2cccs2)cc1)Nc1nc2c(F)c(F)c(F)cc2s1	-15.6	-1.2	.	.	36.7*	.
Cc1noc(C)c1S(=O)(=O)Nc1ccc2c(c1)C(=O)N([C@@H](C)CO)C[C@@H](C)[C@H](CN(C)S(=O)(=O)c1ccc(F)cc1)OCCCC[C@H](C)O2	.	.	-4.7	94.4*	.	0.9
CCc1c(C)nc2ncnn2c1NCCc1ccc(OC)cc1	-2.4	16.8	4.1	-7.1	-1.8	10.6*
COc1cccc(-c2ccc(C3[C@H]4CNC[C@@H]3N4C(=O)Nc3ccc4c(c3)OCO4)cc2)c1 (stereo partly specified)	.	.	.	71.3*	.	-5.6
COc1cc2c(cc1OC)C(=O)N1[C@H]3c4cc(C)ccc4OC[C@@H]3[C@H](c3ccccc3)[C@]1(C)C(=O)N2	-8.6	52.0*	6.3	-10.0	-2.2	-2.8
CN1CCN(C(=O)C[C@@H]2CC[C@H]3[C@@H](COC[C@@H](O)CN3S(=O)(=O)c3cccc(F)c3)O2)CC1	.	.	-4.4	13.1	.	-0.4
COCCCN=C1NN=C(c2cc(C)n(Cc3ccco3)c2C)CS1	-6.0	-2.6	.	20.1	-12.0	18.4*
Cc1ccc(NC(=O)CC2=NC(=O)C(CC(=O)Nc3ccccc3C)S2)cc1 (stereo unspecified)	-5.0	1.5	2.3	-35.3	34.1*	-0.3
CCOC(=O)c1sc(NC(=O)CSc2nc(C)cc(C)c2C#N)c(C#N)c1C	-12.7	-0.4	2.1	.	-8.3	.
O=C(COC(=O)c1ccccc1)c1ccc(S(=O)(=O)N2CCCCC2)cc1	-12.0	-3.0	-13.9	-7.7	-9.7	-1.1
COc1cccc(-c2cc(C(=O)Nc3ccccc3)c3ccccc3n2)c1	.	1.9	3.8	-45.9	.	.
